Source: PubChem BioAssay (National Center for Advancing Translational Sciences (NCATS))
Most compounds without a hit are left out; they make up all but 20% or so of the library.
Pf growth 48h: inhibits P. falciparum growth in the first generation, 48 h; P. falciparum luciferase growth in erythrocytes, 48 h; Potency, µM (titrated, usually from 28.7 µM), inactives show at the top dose activity change, negative = inhibition, actives largely listed as inhibitors; 310,000 compounds, 5.9% hits; AID 504832; note: potency is the fitted concentration of half-maximal effect; % is set by controls: 0 for no effect and ±100 for the full control effect
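Cell-based growth assay: transgenic P. falciparum expressing firefly luciferase, cultured in red cells within RPMI 1640 containing 0.5% w/v Albumax, 24 mM bicarbonate and gentamycin. A drop in luciferase activity indicates inhibition.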
HCMV inh: inhibitors of human cytomegalovirus. HFF cells, HCMV-luciferase reporter, 72 h; hits give low values. activity change, negative = inhibition, % at 57.5 µM. 410,000 compounds, 4.5% hits; in the data active = activity change below about -60%; inconclusive = no clear call, values can overlap the other calls; inactive = above about -39%; note: % is set by controls: 0 for no effect and ±100 for the full control effect
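Steps: HFFs plated, 16 h 37C; compounds added; HCMV-luciferase added to MOI 1 PFU/cell; 72 h 37C; OneGlo reagent, 5 min room temperature; luminescence read, normalized to controls.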
CHX counter: counter-screen for Shiga toxin inhibitors: cycloheximide protein synthesis inhibition; cell reporter, cycloheximide protein synthesis inhibition counterscreen; max response, %; 300,000 compounds, 12% hits; in the data active = max response mostly above about 13%, no sharp cut-off; inactive = mostly below about 14%; note: read at 38.3 µM for the half of the compounds with a filed dose; 0% is about no effect
Shiga toxin inh: Shiga toxin inhibition | inhibition, % at 38.7 µM | Vero cells, Shiga toxin protein synthesis inhibition reporter | AID 2315 | 290,000 compounds, 9.2% hits; in the data active = inhibition mostly above about 28%, no sharp cut-off; inactive = mostly below about 43%; note: 0% is about no effect
Pf growth 96h: inhibits malaria parasite growth, 96 h; P. falciparum luciferase reporter growth, 96 h; Potency, µM (top dose mostly 28.7 µM), without a hit: top-dose activity change, negative = inhibition, usual class: inhibitors; 320,000 compounds, 6.9% hits; AID 504834; note: potency is the fitted concentration of half-maximal effect; % is set by controls: 0 for no effect and ±100 for the full control effect
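Cell-based qHTS: luciferase-tagged P. falciparum in erythrocytes (2% hematocrit, 0.05% parasitemia final) incubated with compounds for 96 hours, 37 C, 5% CO2; luciferase detection reagent then added and luminescence measured.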
Numbers without * were called inactive; i = inactive; u = inconclusive; x = not tested or not shown; [ ] = another dose, or the depositor's remark. Unless noted, calls come from the whole dose curve; as a rule, active = well fitted inhibition curve with a large enough effect; inconclusive = small, poorly fitted or top-dose-only effect, or another doubt; inactive = no such curve, though single readings can be large or run the other way.

SMILES | Pf growth 48h | HCMV inh | CHX counter | Shiga toxin inh | Pf growth 96h
COC(=O)C1C(=O)c2c([nH]c(C(=O)OCCOC(C)C)c2C)CC1C (centres undefined) | x | 38 | 16* | 35 | x
NC(=O)c1ccc(NC(=O)COC(=O)c2ccc3ccccc3n2)cc1 | x | 26 | x | x | x
Cc1ccc(-c2csc(NC(=O)/C=C/c3ccco3)c2C(=O)O)cc1 | 68% | 84 | 36* | 86* | 0%
O=c1oc2ccccc2c(Cl)c1CN1CCCCC1 | -8% | -64* | 1 | 1 | 3%
CNC(=O)c1cccn(Cc2cc(C(F)(F)F)cc(C(F)(F)F)c2)c1=O | -12% | -29 | 4 | -2 | u
CC(=O)C1=NN(c2ccccc2)C(c2cccs2)N1c1ccccc1 (centres undefined) | x | x | -5 | -7 | 4.7µM*
CCc1cccc(NC(=O)c2cc3c(s2)-c2ccccc2OC3)c1 | x | -24 | x | x | x
Cc1noc(C)c1COc1cccc(C(=O)Nc2ccccc2N2CCOCC2)c1 | u | 18 | -2 | 12 | 13µM*
C=CCNc1cc(C(F)(F)F)nc(-c2ccccn2)n1 | 6.6µM* | 6 | 4 | -5 | 4.1µM*
COc1ccc(C2c3ccc(O)cc3Oc3ncn4nc(-c5ccco5)nc4c32)cc1OC (centres undefined) | u | 35 | 8 | 8 | -2%
COc1ccccc1N1CCN(C(=O)c2cnn3cccnc23)CC1 | 4% | x | -3 | -6 | 14%
O=C(Cn1cc2c(n1)CCCCC2)Nc1ccccc1Cl | u | u | 12* | 21 | u
CCSc1ncc(Cl)c(C(=O)N(Cc2ccc(N(C)C)cc2)C2CCS(=O)(=O)C2)n1 (centres undefined) | 10µM* | 30 | -4 | -12 | 9%
C(=N\Nc1nc(-c2ccccc2)cs1)/c1cccnc1 | u | 49 | 46* | 61* | u
Nc1cc(=O)[nH]c(=O)n1Cc1ccccc1 | 19% | 3 | -2 | -6 | 6%
Cc1ccc(Cn2ccnc2SCC(=O)NCc2ccccc2)cc1 | x | -28 | x | x | x
CCC1=NN(C(=O)c2ccccc2O)C(O)(c2ccccc2)C1 (centres undefined) | -14% | -76* | 31* | 77* | u
O=[N+]([O-])c1cccc(OCc2cn3cccnc3n2)c1 | 28% | -14 | 20* | 14 | u
O=c1c2c3c(sc2nc2n1N=C(c1cccs1)CS2)CCCC3 | 133% | 77 | 19* | 73* | 261%
CC(=O)OCCCN1C(=O)c2ccc(Br)cc2C1=O | 1% | -11 | 4 | 8 | 12%
COc1ccccc1C1NC(=O)NC(C)=C1C(=O)OC1CCCC(C)C1 (centres undefined) | -1% | u | -1 | -12 | 20%
C(=C\c1ccccc1)/C=N/Nc1nc2ccccc2[nH]1 | u | -18 | 27* | 89* | 3.3µM*
O=C(Nc1nc(-c2ccccn2)cs1)c1cccc(-n2cnnn2)c1 | 1.2µM* | -34 | 15 | 27 | 0.93µM*
CC(Sc1ccccc1)C(=O)NCCc1ccccc1 (centres undefined) | 15% | 38 | 24* | 32* | 9.3µM*
CCOC(=O)N(O)c1ccc(C=Cc2ccccc2)cc1 | x | -62* | x | x | x
SMILES | Pf growth 48h | HCMV inh | CHX counter | Shiga toxin inh | Pf growth 96h
CCCCn1nnnc1SCC(=O)c1ccc(C)c(C)c1 | 14% | 7 | 38* | 19 | x
Cc1ccc(NS(=O)(=O)c2cc3[nH]c(=O)c(=O)[nH]c3cc2C)cc1Cl | x | 2 | x | x | x
CCN(CC)C(=O)CSc1nc2ccc(NC(=O)CSc3nnc(N)s3)cc2s1 | u | 14 | -3 | -2 | u
CN(C)S(=O)(=O)c1cccc(-n2sc3ccccc3c2=O)c1 | u | -38 | 17 | 40 | u
O=C(NNC(=S)NCC1CCCO1)c1cccc(S(=O)(=O)N2CCOCC2)c1 (centres undefined) | -6% | -36 | -2 | -14 | -6%
COc1ccc(CNc2nccn3ccnc23)cc1 | x | 16 | x | x | x
COCCNC(=O)C(c1ccncc1)N(C(=O)c1sc(C)nc1C)c1cccc(C)c1 (centres undefined) | 32% | 16 | 13 | 27 | -17%
CCCOc1ccccc1NC(=O)Nc1ccccc1Cl | 13%[5.75 µM] | u | -1 | 3 | 8.3µM*
Cc1ccccc1OCC(=O)OCc1cc(=O)n2nc(C3CC3)sc2n1 | x | 7 | x | x | x
COCCn1c(C2CCCCC2)nc2sc3ccccc3c(=O)c2c1=O | 1.5µM* | 15 | -4 | -5 | 0%
Cn1c(-c2ccc(F)cc2)cnc1SCC(=O)N1CCCc2ccccc21 | -12% | u | -2 | -3 | u
CN1CCN(/N=C/c2ccc(OCc3ccccc3)cc2)CC1 | 50% | 49 | 65* | 107* | 37%
Cc1ccc(C(=O)Nc2ccc(N3CCOCC3)nc2)cc1 | 35% | -4 | 20* | 75* | 106%
C#Cc1ccc(CN2CCN(CCCc3ccccc3)C(CCO)C2)cc1 (centres undefined) | -19% | 37 | -3 | x | u
COc1cc2c(cc1OC)CN(S(=O)(=O)c1ccccc1F)CC2 | -19% | 5 | 5 | -9 | -13%
CCOc1ccccc1N1C(=O)CN(Cc2ccc(OC)c(OC)c2)C1=S | 1%[0.00184 µM] | -14 | 2 | 1 | -28%
COc1ccc(CNC(=O)Cn2ncc3c(=O)oc4ccc(C)cc4c32)c(OC)c1 | x | 4 | x | x | x
Cc1nc(N)sc1C(=O)N/N=C/c1ccc([N+](=O)[O-])cc1 | 16% | 18 | -2 | 0 | 20%
CN(CC(=O)Nc1ccc(F)cc1)C(=O)C1CCN(C(=O)Nc2ccccc2)CC1 | u | -5 | x | x | u
CC(C)(C)N(Cc1ccccc1)C(=O)CCc1ccccc1 | u | u | -3 | 24 | 13µM*
CCOC(=O)C1CCN(CC(O)COc2ccc(C(C)(C)C)cc2)CC1 (centres undefined) | u | -21 | 2 | 14 | u
Cc1ccnc(N2C(=O)c3ccccc3C2Nc2cccc(C)c2C)c1 (centres undefined) | u | -14 | 15* | 28* | 7%
CC(C)(C)C(=O)O/N=C(\N)COc1cccc(Cl)c1 | u | -35 | 44* | 99* | u
O=C(CSc1nnc(Cc2ccccc2)o1)c1cc(F)ccc1F | -11% | -35 | 13 | 22 | -18%
CCc1ccccc1NC(=O)c1ccc(-n2c(C)ccc2C)cc1 | u | 49 | -2 | -7 | 15µM*
Cc1ccc(-c2nnn(CC(=O)N(c3ccccc3)C(C(=O)NC3CCCC3)c3ccncc3)n2)o1 (centres undefined) | 12% | -11 | -3 | 19 | -16%
O=C(NC1CC(=O)N(c2cccc(F)c2)C1)c1ccc(S(=O)(=O)N2CCOCC2)cc1 (centres undefined) | x | 3 | x | x | x
Cc1cc(N2C(=O)c3ccc(C(=O)Nc4ccc(CC(=O)O)cc4)cc3C2=O)no1 | -10% | 45 | -1 | -3 | 1.9µM*
